Results as given in PubChem BioAssay AID504840 (Johns Hopkins Ion Channel Center, 2011).
The whole screen tested about 1,500 compounds, of which about 890 (59%) were called active.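 Rule for the calls: active = inhibition of the choline-evoked signal at any tested dose together with a fitted dose-response curve; inactive = no inhibition at any dose or no curve.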 So high a share suggests a set chosen from earlier hits. These entries were drawn from the full list. Entries with a potency or affinity are not part of this list.

target: High affinity choline transporter 1 (Homo sapiens) (UniProt Q9GZV3); assay: human choline transporter blockers, potency – cell-based, 5-point CRC, membrane potential dye, dose response (AID 504840); details: HEK293-CHT, choline-induced depolarization, CHT with LV-to-AA double alanine mutation; series mostly up to 37 µM
Sequence (Q9GZV3 whole entry, looked up): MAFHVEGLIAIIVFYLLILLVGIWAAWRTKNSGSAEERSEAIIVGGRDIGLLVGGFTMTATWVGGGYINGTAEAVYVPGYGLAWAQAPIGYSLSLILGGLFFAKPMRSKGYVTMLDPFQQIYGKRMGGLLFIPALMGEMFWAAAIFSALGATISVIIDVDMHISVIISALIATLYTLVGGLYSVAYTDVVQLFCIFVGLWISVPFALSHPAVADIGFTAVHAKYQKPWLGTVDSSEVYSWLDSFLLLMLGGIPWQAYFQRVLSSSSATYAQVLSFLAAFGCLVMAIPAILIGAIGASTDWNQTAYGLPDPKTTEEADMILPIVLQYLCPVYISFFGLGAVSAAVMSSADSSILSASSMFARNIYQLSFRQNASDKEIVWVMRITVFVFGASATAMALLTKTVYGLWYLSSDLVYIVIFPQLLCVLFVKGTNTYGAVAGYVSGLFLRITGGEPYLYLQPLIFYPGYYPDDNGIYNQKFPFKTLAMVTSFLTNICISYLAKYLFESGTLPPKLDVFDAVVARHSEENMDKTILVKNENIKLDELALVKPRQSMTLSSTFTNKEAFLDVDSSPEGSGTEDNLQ

Compound | outcome
O=C(NC1CCCC1)C(c1cccnc1)N(CCc1ccccc1)C(=O)c1ccco1 (stereo not given) | inactive
CC1CCC(NC(=O)c2ccc(NC3=NC4CS(=O)(=O)CC4S3)cc2)CC1 (stereo not given) | inactive
CC1CCC(NC(=O)Cn2c3c(c(-c4ccccc4Cl)cc2=O)CCC3)CC1 (stereo not given) | inactive
NC(N)=Nc1nc(CCN2C(=O)c3ccccc3C2=O)cs1 | inactive
CCN(CC)S(=O)(=O)c1cc(C(=O)N2CCc3ccccc32)ccc1Cl | inactive
CC(C)n1c(O)c(N=NC(=O)CNC(=O)Cc2ccc(Cl)cc2)c2ccccc21 | inactive
CCCCn1nc2cc(C(=O)NC3CCc4ccccc43)ccc2c1OCC (stereo not given) | inactive
CC(Oc1ccc(Cl)cc1Cl)C(=O)Nc1ccc(S(=O)(=O)Nc2cnc3ccccc3n2)cc1 (stereo not given) | inactive
O=C(Nc1ccc(S(=O)(=O)Nc2nccs2)cc1)c1c(F)c(F)c(F)c(F)c1F | inactive
Cc1ccc(NC(=O)CN(C)C(=O)COC(=O)CNS(=O)(=O)c2ccc(Br)cc2Cl)cc1 | inactive
O=C1C[C@H]2[C@H](CO)[C@@H](OC(=O)c3ccc(-c4ccccc4)cc3)C[C@H]2O1 | inactive
O=C(Nc1ccc(S(=O)(=O)Nc2cnc3ccccc3n2)cc1)c1ccc(Cl)c([N+](=O)[O-])c1 | inactive
CCC(Oc1ccccc1C)C(=O)Nc1ccc(S(=O)(=O)Nc2cc(C)on2)cc1 (stereo not given) | inactive
CC1(C)C(C=C(Cl)Cl)C1C(=O)Nc1ccc(S(=O)(=O)Nc2ncccn2)cc1 (stereo not given) | inactive
COC(=O)C1=C(N)Oc2cc(C)n(CCc3ccccc3)c(=O)c2C1c1cccnc1 (stereo not given) | inactive
CC(OC(=O)c1cc2sccc2n1C)C(=O)NC(C)(C)C (stereo not given) | inactive
COc1ccc(N2CCN(CC(=O)Nc3c(C)cc(C)cc3C)CC2)cc1 | inactive
CN(C)c1ccc(Nc2c3c4c(cccc4n(C)c2=O)C(=O)c2ccccc2-3)cc1 | inactive
CCCCNS(=O)(=O)c1ccc(NC(=O)Cc2ccccc2[N+](=O)[O-])cc1 | inactive
CC(=O)c1cc2c(cc1NC(=O)CCNC(=O)c1ccccc1Cl)OCO2 | inactive
O=C(CC(=O)c1c(F)cccc1Cl)c1ccccc1O | inactive
CCCCOC(=O)c1ccc(NC(=O)c2cc(Cl)c(Cl)cc2C(=O)O)cc1 | inactive

Compound | outcome
Cc1ccc2[nH]c3c(c2c1)CN(C(=O)CN1CCN(Cc2ccc4c(c2)OCO4)CC1)CC3 | inactive
CCOc1[nH]c(/N=C/c2ccco2)c(C#N)c1C#N | inactive
CC(C)(C)C(=O)N1CCN(c2ccc(NC(=O)c3ccc4c(c3)OCCO4)cc2)CC1 | inactive
Cc1ccc(CNC(=O)N[C@@H](Cc2ccccc2)C(=O)O)cc1 | inactive
COc1ccc(C(=O)NC(=S)NNC(=O)CCc2ccccc2)cc1 | inactive
CC1=C(C(=O)OC(C)C)C(c2ccc(Br)s2)NC(=O)N1C (stereo not given) | inactive
COC(=O)CCCCCN1C(=O)NC(C2CC2)C(C(=O)OCc2ccccc2)=C1C (stereo not given) | inactive
CCOC(=O)c1cnc2c(Cl)cc(Cl)cc2c1NCCOCCO | inactive
O=C(CS(=O)(=O)Nc1ccc(F)cc1Cl)Nc1ccc(F)cc1Cl | inactive
CC(C(=O)NC1CCS(=O)(=O)C1)N1C(=O)/C(=C/c2ccc(Cl)cc2)SC1=S (stereo not given) | inactive
Cc1ccc(S(=O)(=O)NCCC(=O)NC(C)CCc2ccccc2)cc1 (stereo not given) | inactive
Cc1n[nH]c(=O)c2c(NC(=O)CSc3nc4ccccc4c(=O)n3C(C)C)oc(C)c12 | inactive
CC(C)n1c(=S)[nH]c2cc(Cl)ccc21 | inactive
CCn1cc(C(=O)N(CCC(C)C)c2c(N)n(Cc3ccccc3)c(=O)[nH]c2=O)c(=O)c2ccc(C)nc21 | inactive
Fc1ccc(-c2nc3c(-c4ccc(F)cc4)cnn3cc2CCN2CCOCC2)cc1 | inactive
CN1CCN(c2ccc(NC(=O)c3ccc(Cl)cc3Cl)cc2)CC1 | inactive
CSC1=C(C#N)C(c2ccncc2)C(C(=O)Nc2ccccc2)=C(C)N1 (stereo not given) | inactive
CCN(CCNC(=O)CN1CCN(Cc2ccc(Cl)cc2)C1=O)c1ccccc1 | inactive
Cc1ccccc1Nc1c(-c2ccncc2)nc2ccc(Br)cn12 | inactive
Cc1ccc(NC(=S)Nc2cccc3cnccc23)cc1C | inactive
Cc1ccc(NC(=S)Nc2ccc(F)cc2)cc1C | inactive
COc1ccc([N+](=O)[O-])c(S(=O)(=O)c2ccccc2)n1 | inactive

Compound | outcome
COc1ccc(OCc2cccc(C(=O)Nn3cc([N+](=O)[O-])cn3)c2)cc1 | inactive
Cc1cc2c(ncn2Cc2ccccc2)c([N+](=O)[O-])c1C | inactive
CC(C)c1cc(C(=O)NNC(=S)NC2CCCCC2)cs1 | inactive
CCN(CC)S(=O)(=O)c1ccc(/C=C/C(=O)NC2CCCCC2)cc1 | inactive
O=C(CCc1ccc(S(=O)(=O)N2CCOCC2)cc1)N1CCc2ccccc2C1 | inactive
COc1ccc(S(=O)(=O)N2CCC(C(=O)N3CCc4ccccc4C3)CC2)cc1 | inactive
CNCC(O)c1ccc(O)c(O)c1 (stereo not given) | inactive
C#CC[N+](CC)(CC)CC#Cc1ccccc1 | inactive
Cc1cc(=O)[nH]c(SCC(=O)/C=C2\N(C)c3ccccc3C2(C)C)n1 | inactive
CC(=O)Oc1ccc(C(=O)Nc2ccc(S(=O)(=O)NCC3CCCO3)cc2)cc1 (stereo not given) | inactive
Cn1cnnc1Sc1ccc(C(=O)NCCC(c2ccccc2)c2ccccc2)cc1[N+](=O)[O-] | inactive
COc1cc(C(=O)NC(=S)NNC(=O)[C@H]2C[C@@H]2c2ccccc2)cc(OC)c1OC | inactive
O=C(Nc1ncc([N+](=O)[O-])s1)C1CC(=O)N(c2ccc(F)cc2)C1 (stereo not given) | inactive
Cc1ccc(N2CC(C(=O)Nc3ncc([N+](=O)[O-])s3)CC2=O)cc1 (stereo not given) | inactive
CCCCCC(=O)c1ccc(O)cc1O | inactive
CCN(CC)CCCNC(=O)c1cn(CC)c2ccc(S(=O)(=O)N(C)C3CCCCC3)cc2c1=O | inactive
CCCCn1c(SCc2nnc(-c3ccccc3)o2)nc2c1c(=O)n(C)c(=O)n2C | inactive
Cn1nc(C(=O)NCCCN2CCCCC2)c2c1-c1ccccc1SC2 | inactive
CC1CCCC(C)N1CCCNC(=O)c1ccc2c(c1)NC(=O)c1ccccc1S2 (stereo not given) | inactive
CCCCCCCCCCCCN1[C@@H](CC(=O)O)c2cc(C(F)(F)F)ccc2S1(=O)=O | inactive
CN(Cc1ccccc1F)C(=O)CCCNC(=O)c1ccc(Cl)cc1 | inactive
